Composite z-score and z-score data for five compounds are collected here from PubChem BioAssay.

The source made the active and inactive calls.

In assay [1] the test system is Plasmodium falciparum Sir2 (PF13_0152, Sir2A). The experiment in a line: pfSir2 binders on small-molecule microarrays, primary screen, biochemical, small-molecule microarray, 635 nm fluorescence (AID 1098).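 Note: score merges spot fluorescence intensity with its signal-to-noise ratio.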 The following applies: small-molecule microarray binding, fluorescence 635 nm; higher = more signal.
Assay [2] can be described thus: small-molecule microarray binders of probe aDKK1, primary screen, biochemical, biotinylated probe, 635/667 nm fluorescence (AID 1099).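 Note: score merges 667nm spot fluorescence with signal to noise across triplicate slides.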 The following applies: higher = more signal.
The nature of assay [3]: small-molecule microarray binders of probe aCHRDL2, primary screen, biochemical, biotinylated probe, 635/667 nm fluorescence (AID 1100). The following applies: higher = more signal.
Assay [4] in a line: splicing luciferase reporter signal modulators, primary screen, spliceosome inhibition project, cell-based, HEK293, splice +/- reporter (AID 1101).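 Note: HEK293 cells carrying a splicing-competent luciferase reporter gene; test concentration not given here.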 To be noted: luminescence, 24 h, higher = more signal, called active from +8 up or from −8 down. A general note: In a reporter assay the amount or activity of a reporter protein is the signal.
Assay [5] deals with Fibroblast growth factor 10 (Homo sapiens) (UniProt O15520). Description: FGF10 binders on small-molecule microarrays, primary screen, biochemical, small-molecule microarray, 635 nm fluorescence (AID 1102). The following applies: FGF10 binding, fluorescence 635 nm, higher = more signal.
The test system of assay [6] is glycogen synthase kinase-3 (GSK3A per assay name; protocol says GSK3B). The experiment in a line: GSK3 binders on small-molecule microarrays, primary screen, biochemical, small-molecule microarray, 635 nm fluorescence, GSK3A (AID 1103). Note: the record names both GSK3A and GSK3B. The following applies: small-molecule microarray binding, fluorescence 635 nm; higher = more signal.
The target of assay [7] is Epidermal growth factor receptor (Homo sapiens) (UniProt P00533). The experiment in a line: EGFR binders on small-molecule microarrays, primary screen, biochemical, small-molecule microarray, 635 nm fluorescence (AID 1104).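 Note: score merges 667 nm emission intensity with spot signal to noise over triplicate slides.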 The following applies: EGFR binding, higher = more signal.
Assay [8] has as its target Follistatin-related protein 3 (Homo sapiens) (UniProt O95633). The experiment in a line: FSTL3 binders on small-molecule microarrays, primary screen, biochemical, small-molecule microarray, 635 nm fluorescence (AID 1105).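 Note: score merges emission near 667 nm and signal to noise per printed spot across three slides.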 To be noted: FSTL3 binding, higher = more signal.
Assay [9] concerns the target Dickkopf-related protein 1 (Homo sapiens) (UniProt O94907). Description: DKK1 binders on small-molecule microarrays, primary screen, biochemical, small-molecule microarray, 635 nm fluorescence scan (AID 1106).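 Note: score merges emission near 667 nm with signal to noise over three replicate slides.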 The following applies: DKK1 binding, higher = more signal.
For assay [10], the system named is Inhibin beta A chain (activin A). The experiment in a line: INHBA (activin A) binders on microarrays, primary screen, biochemical, small-molecule microarray, 635 nm fluorescence scan (AID 1107).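 Note: mouse activin A protein probed at 4.33 µg/mL on printed slides; score merges bound-protein fluorescence near 667 nm with spot signal-to-noise.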 To be noted: small-molecule microarray binding, higher = more signal.
The subject of assay [11] is Human papillomavirus type 1a protein E7 (residues 44-93). Description: HPV1a E7 fragment binders on microarrays, primary screen, biochemical, small-molecule microarray, residues 44-93, 635 nm fluorescence (AID 1108).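 Note: E7 fragment applied at 1 µg/mL in TBST for 1 h at 4 C; score combines spot fluorescence with its signal to noise ratio.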 The following applies: small-molecule microarray binding, fluorescence 635 nm; higher = more signal.
A short description of assay [12]: modulators of HCV replicon luciferase signal, primary screen, HCV replication inhibitor project, Huh7 cells, luciferase reporter (AID 1109).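 Note: huh7 hepatoma cells harbouring a luciferase neomycin HCV replicon reporter; luciferase luminescence as measure of HCV replicon replication; test concentration not given here.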 To be noted: 48 h, higher = more signal.
In assay [13] the target is Left-right determination factor 2 (Homo sapiens) (UniProt O00292). The experiment in a line: LEFTY2 binders on small-molecule microarrays, primary screen, biochemical, small-molecule microarray, 635 nm fluorescence scan (AID 1110). To be noted: LEFTY2 binding, higher = more signal.
For assay [14], the target named is Calmodulin-1 (Homo sapiens) (UniProt P0DP23). The experiment in a line: CALM1 binders on microarrays, EGTA buffer, profiling panel, biochemical, small-molecule microarray, Cy5-labelled CALM1 (AID 1111).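 Note: labelled calmodulin applied in Tris saline Tween buffer holding calcium plus EGTA and DTT.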 To be noted: Cy5-CALM1 binding fluorescence, higher = more signal.
Assay [15] shares this target. Description: calcium-bound CALM1 binders on microarrays, profiling panel, artefact control for SMM control-protein annotation, biochemical, small-molecule microarray, Cy5-labelled CALM1, plus calcium (AID 1112).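 Note: score merges spot fluorescence with signal to noise from triplicate slides.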 The following applies: Cy5-CALM1 binding fluorescence, higher = more signal.
The nature of assay [16]: small-molecule microarray binders of probe aWnt5a, primary screen, biochemical, biotinylated probe, 635/667 nm fluorescence (AID 1113).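 Note: score merges 667 nm fluorescence intensity with signal-to-noise per printed feature.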 To be noted: higher = more signal.
Assay [17] can be described thus: small-molecule microarray binders of probe aShh, primary screen, biochemical, biotinylated probe, 635/667 nm fluorescence (AID 1114).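 Note: probe is biotin-labelled aShh protein from a stem cell growth factor screen; measures binding of labelled protein to compounds printed on the slide; score merges feature fluorescence at 667 nm with signal-to-noise.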 To be noted: higher = more signal.
A short description of assay [18]: small-molecule microarray binders of probe aNog, primary screen, biochemical, biotinylated probe, 635/667 nm fluorescence (AID 1115).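 Note: probe is biotinylated aNog protein used at 0.15 µg/mL for 1 h at 4 C; z-score combines 667 nm fluorescence of each spot with its signal to noise.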 The following applies: higher = more signal.
The target in assay [19] is Torsin-1A-interacting protein 1 (Homo sapiens) (UniProt Q5JTV8). Description: LAP1 binders from COS7 cell lysate, primary screen, small-molecule microarray, 635/667 nm fluorescence (AID 1116). To be noted: COS7-hLAP1 lysate binding, 635 nm fluorescence, higher = more signal.
Assay [20] concerns the target Alpha-bungarotoxin (Bungarus multicinctus) (UniProt P60615). The experiment in a line: alpha-bungarotoxin binders on microarray, profiling panel, artefact control for SMM control protein annotation, biochemical, small-molecule microarray, Alexa647 label, 635/667 nm fluorescence (AID 1117). The following applies: alpha-BTX-A647 binding fluorescence, higher = more signal.

Sequence of Alpha-bungarotoxin (Bungarus multicinctus) (P60615 whole entry, looked up): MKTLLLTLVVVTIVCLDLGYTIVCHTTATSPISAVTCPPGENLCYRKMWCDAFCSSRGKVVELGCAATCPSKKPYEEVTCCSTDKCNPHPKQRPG
Sequence of Torsin-1A-interacting protein 1 (Homo sapiens) (Q5JTV8 whole entry, looked up): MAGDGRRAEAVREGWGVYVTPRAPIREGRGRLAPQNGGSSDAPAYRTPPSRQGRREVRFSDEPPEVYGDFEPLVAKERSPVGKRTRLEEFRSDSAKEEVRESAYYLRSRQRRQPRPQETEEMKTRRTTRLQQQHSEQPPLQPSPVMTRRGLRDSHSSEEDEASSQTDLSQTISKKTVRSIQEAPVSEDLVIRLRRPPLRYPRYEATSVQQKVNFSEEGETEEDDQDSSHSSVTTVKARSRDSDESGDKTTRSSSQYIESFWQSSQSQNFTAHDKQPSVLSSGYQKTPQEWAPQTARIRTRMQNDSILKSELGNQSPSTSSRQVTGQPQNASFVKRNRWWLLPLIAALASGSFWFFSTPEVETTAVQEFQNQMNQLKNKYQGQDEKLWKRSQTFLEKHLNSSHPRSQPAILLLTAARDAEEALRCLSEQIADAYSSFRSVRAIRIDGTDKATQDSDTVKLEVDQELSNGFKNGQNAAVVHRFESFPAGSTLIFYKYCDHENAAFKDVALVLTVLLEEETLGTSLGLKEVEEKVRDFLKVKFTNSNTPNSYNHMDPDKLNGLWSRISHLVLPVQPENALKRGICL
Sequence of Dickkopf-related protein 1 (Homo sapiens) (O94907 whole entry, looked up): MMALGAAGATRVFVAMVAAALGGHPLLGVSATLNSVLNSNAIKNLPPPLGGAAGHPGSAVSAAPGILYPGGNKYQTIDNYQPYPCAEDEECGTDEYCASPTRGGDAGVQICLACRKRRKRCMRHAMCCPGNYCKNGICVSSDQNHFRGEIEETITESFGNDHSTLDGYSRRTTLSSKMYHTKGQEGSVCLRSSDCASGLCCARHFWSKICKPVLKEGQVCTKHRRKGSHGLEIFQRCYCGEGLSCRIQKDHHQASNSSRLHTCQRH
Sequence of Fibroblast growth factor 10 (Homo sapiens) (O15520 whole entry, looked up): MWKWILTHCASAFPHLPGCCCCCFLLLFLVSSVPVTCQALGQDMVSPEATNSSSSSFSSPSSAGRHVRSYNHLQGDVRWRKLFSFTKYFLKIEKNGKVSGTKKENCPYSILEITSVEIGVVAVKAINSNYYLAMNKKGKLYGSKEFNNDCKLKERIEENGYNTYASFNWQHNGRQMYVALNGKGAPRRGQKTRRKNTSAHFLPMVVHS
Sequence of Follistatin-related protein 3 (Homo sapiens) (O95633 whole entry, looked up): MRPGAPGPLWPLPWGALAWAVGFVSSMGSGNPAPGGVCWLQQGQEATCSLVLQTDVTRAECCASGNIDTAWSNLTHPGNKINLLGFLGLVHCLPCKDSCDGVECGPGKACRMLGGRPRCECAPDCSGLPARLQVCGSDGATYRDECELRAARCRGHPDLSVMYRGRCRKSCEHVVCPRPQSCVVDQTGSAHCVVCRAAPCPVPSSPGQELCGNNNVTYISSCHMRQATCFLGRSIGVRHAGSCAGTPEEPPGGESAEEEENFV
Sequence of Epidermal growth factor receptor (Homo sapiens) (P00533 whole entry, looked up): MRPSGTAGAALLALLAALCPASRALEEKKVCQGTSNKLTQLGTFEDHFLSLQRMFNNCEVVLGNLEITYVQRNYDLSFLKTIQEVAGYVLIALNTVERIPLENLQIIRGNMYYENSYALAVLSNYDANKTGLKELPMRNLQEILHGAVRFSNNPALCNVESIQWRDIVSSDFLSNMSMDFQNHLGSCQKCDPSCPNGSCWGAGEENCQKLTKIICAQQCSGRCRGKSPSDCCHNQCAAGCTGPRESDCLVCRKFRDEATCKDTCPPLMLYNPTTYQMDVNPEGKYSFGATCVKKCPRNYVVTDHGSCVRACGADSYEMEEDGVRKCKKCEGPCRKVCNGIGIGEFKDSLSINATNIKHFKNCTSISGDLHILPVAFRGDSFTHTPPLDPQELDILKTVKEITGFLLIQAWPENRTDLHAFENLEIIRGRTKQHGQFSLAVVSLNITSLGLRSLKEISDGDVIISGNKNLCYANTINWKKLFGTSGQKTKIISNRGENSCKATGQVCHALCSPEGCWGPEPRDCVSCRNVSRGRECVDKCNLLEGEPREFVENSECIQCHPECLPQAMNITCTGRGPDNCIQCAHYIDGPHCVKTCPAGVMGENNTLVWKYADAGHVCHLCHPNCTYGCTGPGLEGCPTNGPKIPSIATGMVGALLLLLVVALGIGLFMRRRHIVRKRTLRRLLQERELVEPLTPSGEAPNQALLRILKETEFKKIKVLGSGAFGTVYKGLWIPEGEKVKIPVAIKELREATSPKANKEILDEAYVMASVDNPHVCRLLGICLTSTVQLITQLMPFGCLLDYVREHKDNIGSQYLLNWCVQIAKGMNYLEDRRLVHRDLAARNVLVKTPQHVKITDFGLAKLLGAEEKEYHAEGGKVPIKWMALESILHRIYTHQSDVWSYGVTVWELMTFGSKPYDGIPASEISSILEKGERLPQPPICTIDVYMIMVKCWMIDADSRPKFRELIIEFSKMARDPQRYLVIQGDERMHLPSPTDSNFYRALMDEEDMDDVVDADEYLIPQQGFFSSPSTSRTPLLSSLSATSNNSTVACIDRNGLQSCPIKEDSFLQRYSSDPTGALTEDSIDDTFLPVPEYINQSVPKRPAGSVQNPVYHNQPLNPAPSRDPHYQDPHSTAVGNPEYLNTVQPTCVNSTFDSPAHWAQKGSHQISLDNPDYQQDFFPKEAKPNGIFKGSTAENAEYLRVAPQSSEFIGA
Sequence of Left-right determination factor 2 (Homo sapiens) (O00292 whole entry, looked up): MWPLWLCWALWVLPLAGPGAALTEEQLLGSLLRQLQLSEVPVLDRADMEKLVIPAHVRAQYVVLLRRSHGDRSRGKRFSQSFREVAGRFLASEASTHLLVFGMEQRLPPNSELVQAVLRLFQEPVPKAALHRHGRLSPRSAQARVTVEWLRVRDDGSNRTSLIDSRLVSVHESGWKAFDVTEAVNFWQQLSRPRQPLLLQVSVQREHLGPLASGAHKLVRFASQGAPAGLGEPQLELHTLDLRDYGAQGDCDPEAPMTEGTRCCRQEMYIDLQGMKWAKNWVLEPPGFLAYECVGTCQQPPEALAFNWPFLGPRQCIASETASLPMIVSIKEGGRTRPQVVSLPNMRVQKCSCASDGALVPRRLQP

In the case of `COc1ccc([Si](C)(C)[C@H]2[C@H](CCO)O[C@@]3(C(=O)N(Cc4cccc(N(C=O)c5ccccc5)c4)c4ccccc43)[C@@H]2C)cc1`, the composite z-score is 1.14 in assay [1]; -0.305 in assay [2]; -0.777 in assay [3]; 1.33 in assay [5]; 1.29 in assay [6]; 0.406 in assay [7]. Also, the composite z-score in assay [8] worked out at 1.08; in [9], 0.469; in assay [10], 0.013; in [11], 1.39; in [13], 0.393; in [14] it was 0.909. Moreover, the composite z-score in assay [15] was -0.507; in assay [16] it was -0.0269; in assay [17] it was 0.0723; in assay [18], 0.0199; in [19], 0.124; in [20], 0.751. Also, the z-score in [4] was -1.53 (inactive); in [12], -4.84.

As to `CO[C@H]1O[C@H](CO)[C@@H](OC(=O)Nc2ccccc2)[C@H](OC(=O)Nc2ccccc2)[C@H]1OC(=O)Nc1ccccc1`, the composite z-score was 1.48 in assay [1]; -0.0074 in assay [2]; -0.0165 in [3]; 1.48 in assay [5]; 1.25 in assay [6]; 0.0428 in assay [7]. Moreover, the composite z-score in assay [8] was 0.41; in assay [9], 0.183; in assay [10], 0.232; in assay [11], 1.5; in [13], -0.0522; in [14], 1.34. Further, the composite z-score in [15] is -0.12; in assay [16], 0.0519; in assay [17], -0.0709; in assay [18], -0.273; in assay [19], 1.75; in [20], 1.05. In addition, the z-score in assay [4] was -0.405 (inactive); in [12] it was -2.73.

With `CC(C)NC(=O)[C@@]1(C)c2ccccc2C(=O)N(Cc2ccccc2)[C@H]1c1ccc(CO)cc1`, the composite z-score in assay [1] was 1.7; in assay [2], -0.152; in [3] it was 0.424; in assay [5] it was -1.2; in [6] it was -0.0543; in assay [7], -0.921. Also, the composite z-score was -0.394 in assay [8]; -0.0744 in assay [9]; -1.14 in assay [10]; 0.864 in assay [11]; -1.47 in assay [13]; -0.155 in assay [14]. Moreover, the composite z-score is -0.672 in [15]; -0.0819 in [16]; -0.209 in assay [17]; -0.45 in assay [18]; -0.922 in [19]; 0.386 in assay [20]. For the same compound, the z-score in assay [4] is -0.44 (inactive); in [12], -0.957.

Take `CC(=O)OCC1C2CC[C@H]3C(OCc4ccc(F)cc4C(F)(F)F)OC[C@]4(C)[C@H]3C2=C(CN4C(=O)OC(C)(C)C)[C@H](C)C1COC(C)=O` (stereo not given in full): the composite z-score is 0.547 in assay [1]; 0.547 in assay [2]; 1.06 in assay [3]; 0.398 in [5]; -0.466 in assay [6]; -1.08 in assay [7]. In addition, the composite z-score in assay [8] was -0.925; in assay [9], -1.31; in assay [10] it was 0.838; in assay [11], 0.359; in assay [13], -1.65; in [14], 1.95. For the same compound, the composite z-score in assay [15] was 1.19; in assay [16] it was 0.591; in [17], 0.338; in [18], 0.182; in assay [19] it was -0.212; in assay [20] it was 0.668. Also, the results for the z-score in [4] and in assay [12] were -0.329 (inactive) and -0.834, respectively.

In the case of `CCN(CC)c1ccc(N2CC=CC34O[C@@H]5C=CCCOC(=O)C5[C@H]3C(=O)N(C(C)CO)[C@@H]4C2=O)cc1` (stereo not given in full), the composite z-score in [1] was 1.85; in assay [2], -0.24; in assay [3] it was 0.477; in assay [5] it was 0.0925; in assay [6], 0.519; in [7], -0.79. The composite z-score in assay [8] is -0.157; in assay [9] it was -0.0888; in assay [10], 1.42; in assay [11], 0.274; in assay [13], -0.331; in assay [14] it was -0.521. Also, the composite z-score in assay [15] is -1.08; in assay [16], -0.0758; in assay [17], 0.194; in [18], 0.156; in [19], 0.391; in assay [20] it was -0.973. In addition, the z-score in assay [4] was -0.0428 (inactive); in assay [12], -1.19.
